Compound activity (PubChem BioAssay)
Only some compounds are listed: those with a hit (about 4.1% of all), similar ones and a draw of the others.
F508del corr = CFTR F508del correction in bronchial cells. CFBE cells, YFP halide quenching; stimulated with forskolin plus potentiator P3; % fluorescence drop versus neutral controls. activity (quench increase), % at 7.58 µM. 350,000 tested, 0.36% active. AID 720511;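 active means mean added fluorescence quench of at least 8% versus neutral control, with both replicates also reaching 8%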;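 further: cells transiently co-express mutant CFTR-F508del with the halide-sensitive YFP; corrector assay measuring rescue of mutant channel to the surface after 24 h compound exposure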
PglD inh = inhibitors of Campylobacter jejuni PglD acetyltransferase; inhibition, % at 12.5 µM; purified PglD enzyme, DTNB colorimetric CoA detection; 360,000 tested, 0.098% active; in the data active means inhibition above about 16%, passing the limit was not always enough
NSD2 inh = NSD2 (human) methyltransferase inhibition; O96028; NSD2 peptide methylation, AlphaScreen, 120 min; inhibition, % at 12.5 µM; 310,000 tested, 0.54% active; in the data active means inhibition above about 50%
HIV Env fusion = HIV envelope-mediated fusion inhibition. HeLa-JRFL Env/CEM21 cell fusion, luciferase. inhibition, % at 12.3 µM. 360,000 tested, 1.1% active. AID 651610;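 active means mean replicate inhibition score of at least 50 and every replicate individually at or above 50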;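 further: 0% = plate neutral controls and 100% = maraviroc near 300 nM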
ALR inh = blocks human ALR sulfhydryl oxidase activity. P55789. AID 485317. 290,000 tested, 3.8% active. purified ALR, DTT oxidation, H2O2 HRP-luminol luminescence. inhibition, % (concentration not given with the values);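 active means mean replicate inhibition above about 79%, with every replicate also reaching it, limit read from the data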
Casp6 inh = caspase-6 (human) enzyme inhibition; 350,000 tested, 0.53% active; inhibition, % at 12.5 µM; purified caspase-6, Z-VEID-R110 cleavage fluorescence; AID 686996; P55212;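 active means mean inhibition across replicates at least about 35%, with every replicate also reaching that limit, limit read from the data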;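 further: 0% = median of neutral control wells and 100% = no fluorescence left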
* = called active by the depositor; i = inactive; / = no result shown; [ ] = dose if it differs, or a comment.

SMILES	F508del corr	PglD inh	NSD2 inh	HIV Env fusion	ALR inh	Casp6 inh
CCN(C[C@H]1N[C@@](CC)(C(=O)OC)[C@H]2C(=O)N(Cc3ccccc3)C(=O)[C@@H]12)S(=O)(=O)c1ccc(-c2ccccc2)cc1	1	-4	/	33	/	-3
CCCn1c(CCNC(=O)c2cccs2)nc2ccccc21	4	-2	/	-6	-6	-1
COc1ccc(N2CCN(C(=O)c3c(Cl)cnn3C)CC2)cc1	1	-9	2	/	99*	2
COCC(=O)N1CC2(CCN(Cc3cncnc3)CC2)c2c(n(C)c3cc(OC)ccc23)[C@H]1CO	-1	/	/	/	/	/
O=C(C[C@@H]1C=C[C@H](NC(=O)Nc2ccccc2F)[C@H](CO)O1)NCc1ccccc1	1	/	/	/	/	1
CCC(c1nnnn1Cc1ccccc1)N1CCN(c2ccc(OC)cc2)CC1 (configuration not stated)	7	/	2	-10	96*	4
CCOC(=O)C(C)N1C(=O)S/C(=C\c2ccc(-c3ccccc3C(=O)O)o2)C1=O (configuration not stated)	-2	7	49	-9	1	60*
Oc1cccc(/C=N/Nc2cc(N3CCOCC3)nc(N3CCOCC3)n2)c1	/	-1	23	/	73	/
COc1ccccc1CC(NC(C)=O)C(=O)N1CCN(C(=O)c2cccs2)CC1 (configuration not stated)	/	-1	-2	/	0	/
Cc1cc(Cl)ccc1OCCCC(=O)N1CCCCC1	/	-1	-3	/	-5	/
O=c1c2c(nc3c(-c4ccc(Cl)cc4)c[nH]n13)CCCC2	/	2	-1	62*	63	/
CCCn1c(CN2CCN(C(=O)OCC)CC2)nc2cc(NC(=O)CC)ccc21	8.6*	4	-2	-21	/	-1
CCOC(=O)CSC1=NC(=O)/C(=C\c2ccc(OC(C)=O)cc2)S1	/	-6	-8	/	100*	/
Cc1oc(-c2ccccc2F)nc1CS(=O)(=O)CC(=O)NCCN(C)C1CCCCC1	3	-1	/	-1	-37	-7
CCCC#Cc1ccc2c(c1)O[C@@H](CN(C)S(=O)(=O)c1cccc(F)c1)[C@@H](C)CN([C@@H](C)CO)S2(=O)=O	1	4	/	60*[16.7 µM]	/	-2
Cc1cccc(N2CCN(S(=O)(=O)c3cc(-c4cc(C)no4)ccc3C)CC2C)c1 (configuration not stated)	11*	1	29	-47	-3	-4
CC(C)(C)c1nc[nH]c(=O)c1Br	-1	9	-3	/	/	0
COc1ccc(NC(=O)CSc2nc3sc4c(c3c(=O)n2-c2ccc(OC)cc2)CCN(C)C4)cc1	1	4	3	-4	98*	7
N#Cc1ccc(-c2ccc3c(c2)[C@@H]2[C@@H](CCN2S(=O)(=O)c2ccccc2F)[C@H](CO)N3)cc1	2	-1	/	/	/	/
COc1cc(C(=O)NCC2CCCO2)ccc1OCc1ccc(Cl)cc1Cl (configuration not stated)	-2	/	-1	67*	0	2
CCn1c2ccccc2c2cc(NC(=O)CSc3nnc(-c4ccccc4OC)n3N)ccc21	/	/	2	133*	-12	/
Fc1cccc(Cc2c(-c3ccco3)nc3c4ccccc4ccn23)c1	3	4	/	69*	/	-2
O=C(C[C@H]1C=C[C@H](NC(=O)C2CCOCC2)[C@@H](CO)O1)NCc1ccccc1Cl	3	/	/	/	/	0
CC1CCN(C(=O)c2ncn3c2C(=O)NC[C@@H]3C)CC1	-3	/	/	101*	/	-7
Cc1ccc(SCC(=O)O/N=C(\N)c2ccc([N+](=O)[O-])cc2)cc1	/	1	6	-107	98*	/
SMILES	F508del corr	PglD inh	NSD2 inh	HIV Env fusion	ALR inh	Casp6 inh
COc1cccc(CNC(=O)CCCCCNC(=O)N2CCn3c2nc2ccccc23)c1	0	0	-2	26	-3	-1
COc1cc(NC(=O)c2ccc3c(SCC(=O)O)c4c(nc3c2)CCCC4)cc(OC)c1OC	0	/	6	16	97*	10
COC(=O)c1ccc(NC(=O)CSc2nncn2-c2ccccn2)cc1	-4	1	-4	6	99*	2
O=C(CC(=O)Nc1cccc(F)c1)Nc1cccc(F)c1	-1	4	-2	-12	-6	0
Cc1cccc([C@@H]2[C@@H]3C(=O)N(Cc4ccccc4)C(=O)[C@@H]3[C@]3(C)C(=O)N(c4cccc(F)c4)C(=O)N23)c1	5	-4	/	50	29	-2
C[C@@H]1CN([C@@H](C)CO)C(=O)c2cc(NS(=O)(=O)c3ccccc3)ccc2O[C@H]1CN(C)S(C)(=O)=O	0	0	/	/	/	1
COc1ccc(NC(=O)N(C)C[C@@H]2Oc3c(NS(=O)(=O)c4ccc(OC)cc4)cccc3C(=O)N([C@H](C)CO)C[C@H]2C)cc1	-1	0	/	-27[16.7 µM]	/	-2
CCCC(=O)OCCNc1cc(SCc2ccco2)c2nonc2c1[N+](=O)[O-]	/	/	2	-3	-5	/
O=C(C[C@@H]1CC[C@H]2[C@@H](COC[C@H](O)CN2Cc2cccc(Cl)c2)O1)NCC1CCCCC1	-3	2	/	31[16.7 µM]	/	/
Cc1cccc(-n2ncc3c2CCCC3NC(=O)C2(C(N)=O)CC2)c1C (configuration not stated)	2	1	8	2	3	1
CN(C)Cc1c(O)ccc2c(-c3ccccc3)cc(=O)oc12	/	/	-7	-4	3	-7
CCc1ccc(NC(=O)CSc2nc(=O)n(CCCN3CCOCC3)c3c2CCC3)cc1	4	1	1	-8	98*	-3
O=C(NC[C@H]1CC[C@@H]2[C@@H](CN2Cc2ccccc2F)O1)C1CC1	0	/	/	20[16.7 µM]	/	0
NC(Cc1ccc(C(F)(F)F)cc1)c1csc(NC(=O)Nc2ccccc2)n1 (configuration not stated)	1	-4	-2	78*	/	0
CCn1c2ccccc2c2cc(NC(=O)CSc3nnc(-c4ccc(OC)c(OC)c4)n3N)ccc21	/	-1	-1	-26	98*	/
CC(=O)c1coc2c1cc(O)c1ccccc12	/	-6	/	-234	-36	/
COc1ccc(/C=N/NC(=O)c2cc3c(OC)ccc(OC)c3[nH]2)cc1O	0	/	2	-259	66	4
CC(Sc1c[nH]c2ccccc12)C(=O)O (configuration not stated)	/	-2	/	-33	66	/
